D2 antagonist: D2 dopamine receptor (human) antagonism; P14416; HEK293 TREx D2 cells, calcium flux, dopamine EC80; inhibition, % at 10 µM; actives 2% (n = 340,000); AID 485344; in the data active means inhibition above about 30%; inactive means below that, where a call was filed; further: 0% is about no effect
Target sequence (P14416 whole entry, looked up): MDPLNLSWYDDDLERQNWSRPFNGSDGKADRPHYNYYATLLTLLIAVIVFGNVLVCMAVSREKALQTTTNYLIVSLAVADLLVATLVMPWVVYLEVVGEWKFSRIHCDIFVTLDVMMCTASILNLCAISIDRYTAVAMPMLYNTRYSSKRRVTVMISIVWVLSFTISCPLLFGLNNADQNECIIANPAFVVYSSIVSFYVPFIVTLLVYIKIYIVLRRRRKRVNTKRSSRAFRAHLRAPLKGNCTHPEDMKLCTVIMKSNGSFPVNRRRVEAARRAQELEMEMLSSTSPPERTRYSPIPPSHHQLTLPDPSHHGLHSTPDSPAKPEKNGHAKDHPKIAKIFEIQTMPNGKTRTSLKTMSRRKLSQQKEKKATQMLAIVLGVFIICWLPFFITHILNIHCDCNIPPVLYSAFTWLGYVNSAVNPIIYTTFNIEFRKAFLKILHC
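Overnight-induced (tetracycline, 30 C) HEK293 T-REx cells carrying force-coupled D2 receive a no-wash calcium dye, then compound, then EC80 dopamine at 180 s; signals are read kinetically throughout.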
D2 PAM-1: positive allosteric modulators of human D2 dopamine receptor | P14416 | DiscoveRx D2 beta-arrestin cells, luminescence, 90 min; 100% = 57 uM dopamine signal | potentiation, % (test concentration not listed) | actives 0.23% (n = 360,000) | AID 624464; in the data active means potentiation above about 50%; inconclusive means mostly about 30% to 49%
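PathHunter beta-arrestin assay in DiscoveRx D2 cells. Compounds were added with an EC20 of dopamine (50 nM final) for 90 min at 37 deg C. Luminescence was read 1 h after detection reagent, with 57 uM dopamine as the EC100 control.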
D2 PAM-2: D2 dopamine receptor (human) potentiation; P14416; HEK293 T-REx D2, calcium flux, EC20 dopamine potentiation; potentiation, % at 10 µM; actives 0.34% (n = 340,000); AID 485347;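 active means potentiation over 3 SD above the plate norm, cut at about 30% in these data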; further: 0% is about no effect
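Tetracycline-induced Hek293 Trex D2 cells, force-coupled to calcium, loaded with no-wash calcium dye. Compound added with 180 s kinetic read for agonism, then EC20 dopamine and a further 180 s read for potentiation.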
D2 ag-1: human D2 receptor agonism in beta-arrestin assay. DiscoveRx PathHunter D2 beta-arrestin, luminescence, 90 min; 100% = 57 uM dopamine signal. P14416. actives 0.084% (n = 360,000). activation, % (test concentration not listed); in the data active means activation above about 40%; inconclusive means between about 15% and that limit
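DiscoveRx PathHunter D2 beta-arrestin cells (2,100/well) attached overnight, then compound-stimulated 90 min at 37 C in HBSS/10 mM HEPES/0.1% Tween-20 buffer; beta-galactosidase complementation read by luminescence after 1 h at ambient temperature. Dopamine 57 uM final (EC100) as control.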
D2 ag-2: activates the human D2 dopamine receptor | HEK293 T-REx D2 cells, calcium flux agonist mode | activation, % at 2 µM | actives 0.53% (n = 340,000);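 active means activation over 3 SD above normal in the single-dose calcium agonist read, cut at about 30% in these data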; further: 0% is about no effect
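Agonism scored from kinetic calcium signal (1 read/sec, 180 s) following compound pin transfer, after a 10 s baseline. Cells: HEK293 Trex line expressing inducible D2 receptor coupled to calcium, dye-loaded after overnight culture at 30 C.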
* marks the source's active call; other numbers are inactive results. Shown are actives, neighbours in structure and some others; about 2.4% of the full set was active somewhere.

For CCN1CCN(Cc2ccc(NC(=O)c3ccc(C)c(NC(=O)c4c[nH]c5cc(C(F)(F)F)ccc5c4=O)c3)cc2C(F)(F)F)CC1 the results were D2 antagonist 36*, D2 PAM-1 0, D2 PAM-2 -4, D2 ag-1 -2 and D2 ag-2 -1.
COc1ccc(Cl)cc1C(=O)NCCCn1ccnc1 was read as D2 antagonist 2, D2 PAM-1 -8, D2 PAM-2 -12, D2 ag-1 3 and D2 ag-2 1.
For OCC1(Cc2ccccc2)CCN(Cc2ccccn2)CC1 the results were D2 antagonist -7, D2 PAM-1 -6, D2 PAM-2 10, D2 ag-1 4 and D2 ag-2 0.
`CC(C)Cn1cnc2c1c(=O)n(CC(=O)NC(=O)NC(C)(C)C)c(=O)n2Cc1ccccc1` gave D2 antagonist 14, D2 PAM-1 2, D2 PAM-2 31*, D2 ag-1 -3 and D2 ag-2 0.
CCCCCc1nn2cc(-c3ccccc3)nc2s1 was read as D2 PAM-2 -1 and D2 ag-2 -1.
CC1CCCCN1C(=O)c1ccccc1NC(=O)c1ccco1 (stereo unspecified) was read as D2 antagonist 12, D2 PAM-1 -16, D2 PAM-2 31*, D2 ag-1 -1 and D2 ag-2 -2.
`Cc1ccc(C2=NN(C(=O)CSc3nnnn3C)C(c3ccco3)C2)cc1` (stereo unspecified) gave D2 antagonist 43*, D2 PAM-1 -5, D2 PAM-2 4, D2 ag-1 -3 and D2 ag-2 0.
Screening CS(=O)(=O)CC[C@@H](C(=O)NCCc1ccccc1)N1Cc2ccccc2C1=O returned D2 PAM-2 5 and D2 ag-2 1.
`CN=c1scc(-c2cccs2)n1/N=C/c1ccccc1O` gave D2 antagonist 0, D2 PAM-1 -34, D2 PAM-2 27, D2 ag-1 -3 and D2 ag-2 -1.
Screening COC(=O)c1ccc(NC(=O)c2c(NCc3ccc(OC)c(OC)c3)sc3c2CCCC3)cc1 returned D2 ag-2 0.
COc1ccc(S(=O)(=O)Nc2ccc3c(c2)N(C(C)=O)CCC3)cc1OC was read as D2 antagonist 34*, D2 PAM-1 -2, D2 PAM-2 17, D2 ag-1 3 and D2 ag-2 0.
For COc1cc(C(=O)Nc2ccc(-c3cc(C(F)(F)F)nn3-c3ccccc3)cc2)cc(OC)c1OC the results were D2 PAM-2 -4 and D2 ag-2 0.
Screening COc1ccccc1N1CCN(CCCC(=O)c2ccc(F)cc2)CC1 returned D2 antagonist 70*, D2 PAM-1 -35, D2 PAM-2 -24, D2 ag-1 -3 and D2 ag-2 -1.
`Cc1ccc(Cl)cc1NC(=S)N(CCCN1CCN(C)CC1)Cc1ccco1` gave D2 antagonist 71*, D2 PAM-1 -37, D2 PAM-2 -27, D2 ag-1 -6 and D2 ag-2 0.
`O=C1c2ccccc2-c2nc3ccccc3n21` gave D2 antagonist 16, D2 PAM-1 -1, D2 PAM-2 35*, D2 ag-1 -2 and D2 ag-2 0.
For COc1cc(C(=O)NC2CCN(Cc3ccccc3)CC2)cc(Cl)c1OC the results were D2 antagonist 89*, D2 PAM-1 -26, D2 PAM-2 -24, D2 ag-1 -1 and D2 ag-2 0.
Screening CC(=O)N1CCN(c2ccccc2NC(=O)c2cccs2)CC1 returned D2 antagonist 1, D2 PAM-1 -25, D2 PAM-2 5, D2 ag-1 1 and D2 ag-2 0.
For Cc1ccc(Cl)cc1N(C)C(=O)c1sc2nc3n(c(=O)c2c1C)CCCC3 the results were D2 PAM-2 -7 and D2 ag-2 1.
For COc1ccc(-c2noc(CSc3nnc(-c4ccncc4)n3-c3ccc(C)cc3)n2)cc1OC the results were D2 PAM-2 11 and D2 ag-2 3.
`O=C(c1cc(-c2ccc(Cl)cc2Cl)on1)N1CCN(C(=O)c2ccco2)CC1` gave D2 antagonist -1, D2 PAM-1 -7, D2 PAM-2 49*, D2 ag-1 -1 and D2 ag-2 1.
CCC(C)Oc1ccc(/C=C/c2[nH]c(=O)[nH]c(=O)c2[N+](=O)[O-])cc1OC (stereo unspecified) was read as D2 antagonist -6, D2 PAM-1 -4, D2 PAM-2 34*, D2 ag-1 -5 and D2 ag-2 -1.
Screening CC(C)c1ccc(OCC(=O)Nc2c3c(nn2C(C)(C)C)CS(=O)(=O)C3)cc1 returned D2 antagonist 4, D2 PAM-1 57*, D2 PAM-2 13, D2 ag-1 10 and D2 ag-2 -1.
Screening CCCCCC[N+](C)(C)CC/C=C1/c2ccccc2Sc2ccc(Cl)cc21 returned D2 antagonist 75*, D2 PAM-1 -9, D2 PAM-2 -26, D2 ag-1 3 and D2 ag-2 -2.
Screening CCn1c2ccccc2c2cc(/C=N/NC(=O)c3cccc(C)c3)ccc21 returned D2 antagonist -12, D2 PAM-1 8, D2 PAM-2 8, D2 ag-1 1 and D2 ag-2 1.
`CC(C)(C)CC(=O)Nc1nnc(SCC(=O)NC2CCCCC2)s1` gave D2 antagonist -4, D2 PAM-1 -4, D2 PAM-2 1, D2 ag-1 -3 and D2 ag-2 2.
Cc1ccc(Cl)cc1NC(=O)CCCn1c(=O)c2cccn2c2ccccc21 was read as D2 PAM-2 -6 and D2 ag-2 0.
For O=c1cc(-c2ccco2)nc(SCc2cccc(Cl)c2)[nH]1 the results were D2 antagonist -1, D2 PAM-1 54*, D2 PAM-2 0, D2 ag-1 5 and D2 ag-2 0.
For CCS(=O)(=O)N1CCCc2cc(C(=O)Nc3cc([N+](=O)[O-])ccc3C)ccc21 the results were D2 PAM-2 -24 and D2 ag-2 -1.
`COc1cc(F)ccc1CN1CCC(C(=O)Nc2ccc(Oc3ccccc3)nc2)CC1` gave D2 antagonist 40*, D2 PAM-1 -17, D2 PAM-2 -11, D2 ag-1 -8 and D2 ag-2 1.
Screening N=c1c(C(=O)NCc2ccco2)cc2c(=O)n3ccccc3nc2n1Cc1ccccc1 returned D2 antagonist 38*, D2 PAM-1 -32, D2 PAM-2 -22, D2 ag-1 -3 and D2 ag-2 0.
Screening COC(=O)c1ccc(CN2CCC(CO)(Cc3cccc(OC)c3)CC2)cc1 returned D2 antagonist 37*, D2 PAM-1 -15, D2 PAM-2 -12, D2 ag-1 0 and D2 ag-2 -1.
For COc1ccc(N2CCN(CCCNC(=O)C3CCCN(S(=O)(=O)c4cnc[nH]4)C3)CC2)cc1 (stereo unspecified) the results were D2 antagonist -2, D2 PAM-1 -10, D2 PAM-2 34*, D2 ag-1 -4 and D2 ag-2 -1.
Screening O=c1c2cc(N3CCOCC3)ccc2[nH]c(=S)n1CCN1CCCC1 returned D2 antagonist 6, D2 PAM-1 -12, D2 PAM-2 -6, D2 ag-1 -2 and D2 ag-2 0.
`CCOc1ccc(-c2cc(C(=O)NCc3ccccc3Cl)c3ccccc3n2)cc1` gave D2 ag-2 0.
For COc1ccc(OC)c(NC(=O)CN2C(=O)CC(C)Sc3ccccc32)c1 (stereo unspecified) the results were D2 PAM-2 4 and D2 ag-2 -1.

High-throughput results as filed in PubChem BioAssay.
